Where a name gives a salt, the structure may show the parent alone.
Each molecule was assayed on Saccharomyces cerevisiae BY4741 SeMeCo community (assay: z-score of subpopulation abundance vs DMSO median, subpopulation auxotrophic for HM; higher = larger share of this subpopulation than in DMSO controls). Conditions: 10 µM; 24 h; SM minimal medium; subpopulation (auxotrophy): HM.
Protocol: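 Fluorescent four-plasmid SeMeCo (self-establishing metabolically cooperating S. cerevisiae BY4741 community; plasmids pH-mRuby2, pL-mWasabi, pU-eCFP, pM-TagRFP657) was grown 24 h in minimal SM medium with each Selleck FDA-approved drug at 10 µM in 384-well plates. Cells were fixed and imaged by high-content confocal microscopy. For each auxotrophic subpopulation (and the prototroph), a z-score gives the deviation from the DMSO vehicle-control population median.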

First: C[N+]12CCC(CC1)C(OC(=O)C(O)(c1ccccc1)c1ccccc1)C2 (stereo not given) [Clidinium Bromide]
Second: CCN(CC)CCOC(=O)C(O)(c1ccccc1)c1ccccc1 [Benactyzine hydrochloride]
The “z-score of subpopulation abundance” value of the first is higher: -0.38 for the first, -0.6 for the second.

Compared with C[C@@H]1O[C@@H](O[C@H]2C[C@@H](O)[C@]3(CO)[C@H]4[C@H](O)C[C@]5(C)[C@@H](C6=CC(=O)OC6)CC[C@]5(O)[C@@H]4CC[C@]3(O)C2)[C@H](O)[C@H](O)[C@H]1O [Ouabain], C[C@H]1O[C@H](O[C@H]2[C@H](O)[C@@H](O)[C@@H](O)[C@H](O)[C@@H]2O)[C@@H](N)C[C@@H]1NC(=N)C(=O)O [Kasugamycin hydrochloride] is higher in “z-score of subpopulation abundance” value: -0.63 for the first, -0.08 for the second.

First: NCCc1c[nH]c2ccc(O)cc12 [Serotonin HCl]
Second: COc1ccc2[nH]cc(CCN)c2c1 [5-Methoxytryptamine]
The “z-score of subpopulation abundance” value of the first is higher: 0.16 for the first, -0.25 for the second.

Going from CC[C@H]1[C@@H]2C[C@H]3[C@@H]4N(C)c5ccccc5[C@]45C[C@@H]([C@@H]2[C@H]5O)N3[C@@H]1O [Ajmaline] to CC[C@H]1CN2CC[C@]3(C(=O)Nc4ccccc43)[C@@H]2C[C@@H]1/C(=C\OC)C(=O)OC [Rhynchophylline], the “z-score of subpopulation abundance” value rises from -0.37 to -0.29.

Going from CC(C)=CCOc1c2occc2cc2ccc(=O)oc12 [Imperatorin] to Oc1cccc2cccnc12 [8-Hydroxyquinoline], the “z-score of subpopulation abundance” value rises from 1.29 to 2.14.

Going from CN1[C@@H]2CC[C@H]1C[C@@H](OC(=O)[C@H](CO)c1ccccc1)C2 [Hyoscyamine] to CN1[C@@H]2CC[C@H]1C[C@@H](OC(=O)C(CO)c1ccccc1)C2 (stereo not given in full) [Atropine sulfate monohydrate], the “z-score of subpopulation abundance” value falls from -0.73 to -0.85.

Compared with Nc1nc(N)nc(NC2CC2)n1 [Cyromazine], C=CC[C@]1(O)CC[C@H]2[C@@H]3CCC4=CC(=O)CCC4=C3C=C[C@@]21C [Altrenogest] is lower in “z-score of subpopulation abundance” value: 0.9 for the first, -0.25 for the second.

First: CCOC(=O)Nc1ccc(NCc2ccc(F)cc2)cc1N [Retigabine]
Second: Cc1cc(C(C#N)c2ccc(Cl)cc2)c(Cl)cc1NC(=O)c1cc(I)cc(I)c1O (stereo not given) [Closantel]
The “z-score of subpopulation abundance” value of the first is higher: 0.58 for the first, -0.13 for the second.

Compared with C[N+]1(C)[C@@H]2C[C@@H](OC(=O)[C@H](CO)c3ccccc3)C[C@H]1[C@@H]1O[C@@H]12 [Methscopolamine], CCC1=C[C@H]2CN3CCc4c([nH]c5ccccc45)[C@](C(=O)OC)(C2)[C@H]13 [Catharanthine] is lower in “z-score of subpopulation abundance” value: 0.16 for the first, -0.61 for the second.

First: CN(C)C(=O)Oc1ccc[n+](C)c1 [Pyridostigmine Bromide]
Second: CN(C)C(=O)Oc1cccc([N+](C)(C)C)c1 [Neostigmine Bromide]
The “z-score of subpopulation abundance” value of the first is higher: 0.07 for the first, -0.54 for the second.

Compared with Cn1cc(C2=C(c3cn(C4CCN(Cc5ccccn5)CC4)c4ccccc34)C(=O)NC2=O)c2ccccc21, O=c1[nH]c2ccccc2n1CCCN1CCC(n2c(=O)[nH]c3cc(Cl)ccc32)CC1 [Domperidone] is higher in “z-score of subpopulation abundance” value: -1.56 for the first, 0.27 for the second.

Going from CCCN1C[C@H](CSC)C[C@@H]2c3cccc4[nH]cc(c34)C[C@H]21 [Pergolide Mesylate] to COc1cc2c(cc1OC)C1CC(=O)C(CC(C)C)CN1CC2 (stereo not given) [Tetrabenazine (Xenazine)], the “z-score of subpopulation abundance” value rises from -0.36 to 0.63.

Going from CCCCCCCCCCCCCCCC[n+]1ccccc1 [Cetylpyridinium Chloride] to N[C@@H]1C[C@H]1c1ccccc1 [Tranylcypromine (2-PCPA) HCl], the “z-score of subpopulation abundance” value falls from 12.4 to -0.71.

First: NC(=O)CN1CCCC1=O [Piracetam]
Second: CC[C@@H](C(N)=O)N1CCCC1=O [Levetiracetam]
The “z-score of subpopulation abundance” value of the first is higher: 1.21 for the first, -0.1 for the second.

First: C[CH2][Hg][S]c1ccccc1C(=O)[O-].[Na+] [Thimerosal]
Second: CCN(C)C(=O)Oc1cccc([C@H](C)N(C)C)c1 [Rivastigmine Tartrate]
The “z-score of subpopulation abundance” value of the first is higher: 22.6 for the first, -1.12 for the second.

Compared with CN(C)[C@@H]1C(=O)C(C(N)=O)=C(O)[C@@]2(O)C(=O)C3=C(O)c4c(O)cccc4[C@@](C)(O)[C@H]3[C@H](O)[C@@H]12 [Oxytetracycline Dihydrate], CN(C)[C@@H]1C(=O)C(C(N)=O)=C(O)[C@@]2(O)C(=O)C3=C(O)c4c(O)ccc(Cl)c4[C@@](C)(O)[C@H]3C[C@@H]12 [Chlortetracycline HCl] is higher in “z-score of subpopulation abundance” value: -0.75 for the first, -0.67 for the second.

Going from CC(NC(C)(C)C)C(=O)c1cccc(Cl)c1 (stereo not given) [Amfebutamone (Bupropion) HCl] to Cc1cc(O)ccc1Cl [Chlorocresol], the “z-score of subpopulation abundance” value rises from -0.38 to -0.29.

Going from CC(=O)OCC1=C(C(=O)O)N2C(=O)C(N)C2SC1 (stereo not given) [7-Aminocephalosporanic acid] to CN(C)[C@@H]1C(=O)C(C(N)=O)=C(O)[C@@]2(O)C(=O)C3=C(O)c4c(O)cccc4[C@@](C)(O)[C@H]3[C@H](O)[C@@H]12 [Oxytetracycline (Terramycin)], the “z-score of subpopulation abundance” value rises from -0.48 to 0.64.

Going from CCOC(=O)Nc1ccc(NCc2ccc(F)cc2)cc1N [Retigabine 2HCl] to COc1ccc(C(CN(C)C)C2(O)CCCCC2)cc1 (stereo not given) [Venlafaxine HCl], the “z-score of subpopulation abundance” value falls from 0.88 to -0.61.

Compared with C=CN1CCCC1=O.II [Povidone iodine], COc1ccc(C(CN(C)C)C2(O)CCCCC2)cc1 (stereo not given) [Venlafaxine] is lower in “z-score of subpopulation abundance” value: 1.1 for the first, -0.77 for the second.
